Data taken from the supplement of paper PMC6555819.

How the values were obtained:
Experiment in all cases: PBM binding z-score (relative to random genomic background probes); higher = stronger binding; sequences stand for … in GC…GCGATTGACAGCGTAGAATGAAGG
[1] = tested on: FXR:RXRa (NR concentration 270 nM, RXRa partner concentration 90 nM)
Outline: (§1)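 Regression normalization was applied to scanned fluorescence from custom Agilent 4×180K protein-binding microarrays. Before scanning, arrays were incubated 1 h with ligand-free nuclear receptor dimers, and binding was detected with antibodies against each partner (one per run). Binding z-scores use the random background probes as reference.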

[2] = tested on: LXRa:RXRa (NR concentration 270 nM, RXRa partner concentration 90 nM)
Outline: as §1

[3] = tested on: LXRa homodimer (NR concentration 270 nM)
Outline: as §1

[4] = tested on: LXRb:RXRa (NR concentration 270 nM, RXRa partner concentration 90 nM)
Outline: as §1

[5] = tested on: LXRb homodimer (NR concentration 270 nM)
Outline: as §1

[6] = tested on: PPARa:RXRa (NR concentration 270 nM, RXRa partner concentration 90 nM)
Outline: as §1

[7] = tested on: PPARg:RXRa (NR concentration 180 nM, RXRa partner concentration 90 nM)
Outline: as §1

[8] = tested on: PPARg:RXRa 270nM:90nM, anti-RXR (NR concentration 270 nM, RXRa partner concentration 90 nM)
Outline: as §1

[9] = tested on: PPARg:RXRa 30nM:10nM, anti-RXR (NR concentration 30 nM, RXRa partner concentration 10 nM)
Outline: as §1

[10] = tested on: PPARg:RXRa 90nM:30nM, anti-RXR (NR concentration 90 nM, RXRa partner concentration 30 nM)
Outline: as §1

[11] = tested on: PPARg:RXRa DBDmut IVT, anti-RXR (DBD mutation: RXRa K156A/R161A, NR concentration 270 nM, RXRa partner concentration 90 nM)
Outline: as §1

[12] = tested on: PPARg:RXRa IVT, anti-PPARg (NR concentration 270 nM, RXRa partner concentration 90 nM)
Outline: as §1

[13] = tested on: PPARg DBDmut:RXRa IVT, anti-PPARg (DBD mutation: PPARg1 K132A/R137A, NR concentration 270 nM, RXRa partner concentration 90 nM)
Outline: as §1

[14] = tested on: PPARg DBDmut IVT, anti-PPARg (DBD mutation: PPARg1 K132A/R137A, NR concentration 270 nM)
Outline: as §1

[15] = tested on: PPARg homodimer (NR concentration 180 nM)
Outline: as §1

[16] = tested on: PXR:RXRa (NR concentration 270 nM, RXRa partner concentration 90 nM)
Outline: as §1

[17] = tested on: PXR homodimer (NR concentration 270 nM)
Outline: as §1

[18] = tested on: RARa:RXR (NR concentration 270 nM, RXRa partner concentration 90 nM)
Outline: as §1

[19] = tested on: RARa homodimer (NR concentration 270 nM)
Outline: as §1

[20] = tested on: RARb:RXRa (NR concentration 270 nM, RXRa partner concentration 90 nM)
Outline: as §1

Sequence	PBM binding z-score [1]	PBM binding z-score [2]	PBM binding z-score [3]	PBM binding z-score [4]	PBM binding z-score [5]	PBM binding z-score [6]	PBM binding z-score [7]	PBM binding z-score [8]	PBM binding z-score [9]	PBM binding z-score [10]	PBM binding z-score [11]	PBM binding z-score [12]	PBM binding z-score [13]	PBM binding z-score [14]	PBM binding z-score [15]	PBM binding z-score [16]	PBM binding z-score [17]	PBM binding z-score [18]	PBM binding z-score [19]	PBM binding z-score [20]
CCTAGTTGGTCAAGGTCACACGCGCTATAGGTAC	4.49	3.9	2.29	3.34	0.902	4.29	3.54	3.95	1.23	3.1	2.5	3.82	0.145	0.325	2.68	4.09	2.6	4.13	1.78	4.39
GCTTACGGGTCAAAGGTTATTGCATGAATAGAAT	7.79	5.75	1.09	5.81	0.701	6.84	11.3	9.3	8.78	10.8	4.96	5.79	2.15	2.94	3.22	6.21	0.728	8.16	1	4.49
CAAACTAGGTCAAGGTCAAAGACGGTTTGTGCCA	6.55	5.25	3.28	4.37	1.4	6.32	9.9	8.3	6.78	8.62	8.62	8.85	4.67	5.73	5.24	4.88	2.2	5	2.69	5.16
ACAGACAGGTGATGATGGTAACTCAGGCTATCAT	0.142	-0.0671	-0.0719	-0.166	-0.2	-0.0535	0.679	-0.301	0.191	0.135	-0.209	0.395	-0.375	0.608	0.0138	0.234	0.57	0.211	0.598	0.146
CCGAGTAGGTTATGGCGCATTCAGGCAACGGTGA	-0.0642	0.163	-0.0103	0.076	-0.283	0.62	0.319	0.503	-0.377	0.107	3.17	1.71	-0.391	-0.415	0.648	-0.289	-0.0371	0.131	0.249	0.551
CCTACTGCGCCAAAAAGGTCATTGATGCCGATAA	4.02	4.8	4.24	4.54	1.52	4.78	1.47	3.17	1.18	2.45	0.459	1.48	0.19	0.294	4.51	4.87	3.21	5.58	3.23	4.05
ATCTCTAGGGAAGACTCAGTTCAGTGAAGAACGC	-0.235	0.0835	0.196	-0.00503	0.414	-0.566	-0.0585	-0.317	-0.477	-0.307	0.54	0.0201	0.66	0.331	0.641	0.582	1.3	-0.127	0.457	-0.0542
CCTACTGGGCCAAAGGTCGTTGATTCCAATGCTC	1.29	1.46	-0.124	1.91	-0.505	5.3	11.1	9.69	9.46	10.5	5.47	5.6	0.111	-0.79	1.18	2.45	0.0615	3.09	-0.377	1.97
TAGCCTAGGTCAAGGGCCAGTATACCACGCGAAC	4.16	3.02	0.0881	2.2	-0.716	3.87	4.52	4.61	1.8	3.59	1.71	3.19	-0.167	-0.743	1.63	1.28	-0.234	2.31	-0.242	3.96
TGAATGAGGTTATAAGATCATGGAACGTTGCAAA	1.6	1.52	-0.175	1.37	0.0257	3.04	1.65	2.41	1.02	1.78	1.37	2	1.44	0.209	-0.119	1.1	-0.359	1.96	-0.439	1.13
CCTTACGGGTCAAGCTTATAGCACGGGTGGTACG	5.81	3.52	-0.087	3.04	0.0884	4.93	4.12	4.65	1.87	3.43	2.26	3.48	0.116	-0.188	1.56	2.77	-0.265	3.81	0.95	4.05
TCTATTAGTTGATGGGCAACCGACGAGTCCGTTT	0.353	0.502	-0.0154	0.186	0.322	-0.00429	0.0134	1.55	3.41	2.29	2.03	0.211	0.778	1.05	0.547	0.231	0.849	-0.171	0.633	0.125
CGAACTAGGTCATCCAGGACAGAGAATACATTGA	4.18	2.74	0.462	2.08	0.0984	4.79	7.72	6.45	3.83	5.81	8.15	8.34	2.22	1.68	1.64	1.97	1.05	2.45	0.545	3.79
AGAACGAGGGCACGCTGAGTTGATAGCAGAGTAG	0.783	0.47	-0.551	0.0516	-0.876	2.36	2.01	1.79	0.0193	0.94	4.13	3.81	0.29	-0.41	0.297	1.28	-0.0574	0.83	0.0569	2.52
